Hits are enriched below; roughly 5.4% of the tested compounds scored in any of these assays.
Beta cell apopt = blocks beta cell apoptosis; actives 0.8% (n = 300,000); protection from apoptosis, % (test concentration not listed); INS-1E cytokine-induced death, ATP luminescence, 48 h; percent of positive-control rescue, neutral wells zero;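 active = Every replicate reaches about 75%, or at least half do and their mean reaches it too, limit read from the data; inconclusive = At least half of replicates reach the limit but their mean does not; inactive = Under half of replicates reach the limit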;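 note: 0% = cytokine-treated negative control wells and 100% = positive control rescue; higher means more ATP so stronger rescue from cytokine killing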
CSC inhib = cancer stem cell inhibition. cancer stem cell-like cells viability, luminescence. inhibition, % at 7.5 µM. actives 1.1% (n = 300,000). AID 2717; in the data active = inhibition above about 75%; inconclusive = no clear call, values can overlap the other calls; tested in HMLE shEcad cells
MPTP inh = blocks calcium-induced mitochondrial swelling | isolated mouse mitochondria, Ca2+ swelling absorbance, 30 min | inhibition, % at 10 µM | actives 1.4% (n = 360,000) | AID 602449;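 active = inhibition of 50% or more, scaled per plate between neutral and stimulator controls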;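 note: 0% = DMSO wells given calcium and 100% = 1 mM EGTA wells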
SKKanGAS inh = blocks kanamycin growth of S. pyogenes SKKanGAS strain | BacTiter-Glo, 6 h | inhibition, % at 7.5 µM | actives 1.3% (n = 300,000);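 active = mean replicate score, as percent of positive control median, at least 50; inconclusive = mean below 50 but one replicate at or above 50; inactive = mean and every replicate below 50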;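 note: strain carries kanamycin resistance gene driven by streptokinase promoter and grows in 40 µg/ml kanamycin; loss of luminescence reflects streptokinase promoter inhibition or plain growth inhibition; 0% = median of DMSO wells and 100% = positive control at its reference dose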
Mdm2-MdmX inh = inhibitors of human Mdm2/MdmX interaction; O15151+Q00987; SaOS-2 split-luciferase Mdm2/MdmX complementation, luminescence; inhibition, % at 8 µM; actives 3% (n = 330,000);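 active = inhibition of at least 50% at 8 µM in the primary screen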
Target sequence (O15151 whole entry, looked up): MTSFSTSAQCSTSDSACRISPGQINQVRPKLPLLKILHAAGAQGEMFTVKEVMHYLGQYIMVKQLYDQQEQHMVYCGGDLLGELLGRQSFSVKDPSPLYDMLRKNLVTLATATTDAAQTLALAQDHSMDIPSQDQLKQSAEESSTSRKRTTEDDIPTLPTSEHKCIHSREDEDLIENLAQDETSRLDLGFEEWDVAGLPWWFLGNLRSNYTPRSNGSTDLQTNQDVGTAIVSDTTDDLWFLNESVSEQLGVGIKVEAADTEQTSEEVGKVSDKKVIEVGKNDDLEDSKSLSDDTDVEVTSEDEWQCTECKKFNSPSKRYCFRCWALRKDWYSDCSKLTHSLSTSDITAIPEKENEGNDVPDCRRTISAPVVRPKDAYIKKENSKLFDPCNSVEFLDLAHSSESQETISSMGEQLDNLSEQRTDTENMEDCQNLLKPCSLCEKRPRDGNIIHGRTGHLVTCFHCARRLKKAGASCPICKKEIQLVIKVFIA
Target sequence (Q00987 whole entry, looked up): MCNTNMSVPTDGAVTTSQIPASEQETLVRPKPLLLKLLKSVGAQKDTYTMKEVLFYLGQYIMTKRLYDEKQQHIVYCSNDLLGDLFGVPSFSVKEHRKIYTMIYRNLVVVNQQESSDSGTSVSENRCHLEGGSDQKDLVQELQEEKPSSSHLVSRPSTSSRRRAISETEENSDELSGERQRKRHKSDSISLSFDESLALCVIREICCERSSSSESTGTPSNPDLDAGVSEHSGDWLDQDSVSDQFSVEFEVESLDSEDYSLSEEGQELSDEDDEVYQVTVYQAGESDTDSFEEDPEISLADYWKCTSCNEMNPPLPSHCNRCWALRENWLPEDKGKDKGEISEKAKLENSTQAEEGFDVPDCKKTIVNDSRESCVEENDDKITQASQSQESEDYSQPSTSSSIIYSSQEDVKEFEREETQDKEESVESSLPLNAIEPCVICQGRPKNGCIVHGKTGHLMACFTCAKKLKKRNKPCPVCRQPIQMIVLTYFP
Calb FLC = C. albicans growth modulation with fluconazole; C. albicans CaCi-2 (fluconazole-resistant clinical isolate) + fluconazole, Alamar Blue growth, 48 h; growth inhibition, % (no concentration beside the values); actives 0.57% (n = 300,000);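 active = growth inhibition above about 58% in most replicates, limit read from the data, passing the limit was not always enough; inconclusive = exactly half the replicates above a set limit; inactive = most replicates below a set limit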;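 note: all wells also contain fluconazole at 8 µg/ml as a sub-toxic cotreatment; 0% = median of DMSO wells and 100% = median of geldanamycin control wells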
Mdm2-MdmX conf = human Mdm2/MdmX binding inhibition, confirmed. shares compounds with Mdm2-MdmX inh. luminescent assay. inhibition, % at 8 µM. actives 55% (n = 10,000). AID 489028; in the data active = inhibition above about 40%
Full FLuc ctr = counter-screen for Mdm2/MdmX inhibitors: full-length luciferase; inhibition, % at 8 µM; actives 77% (n = 6,200); SaOS-2 full-length luciferase counterscreen, luminescence; shares compounds with Mdm2-MdmX inh;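 active = mean inhibition at 8 µM reaching about 37%, which flags the compound as non-specific, limit read from the data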;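 note: p53-null SaOS-2 cells with luciferase driven by a doxycycline-inducible promoter; compound on cells about two nights before reading with doxycycline added after day one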
Active calls of the source: *; ? = inconclusive; . = no result shown.

SMILES	Beta cell apopt	CSC inhib	MPTP inh	SKKanGAS inh	Mdm2-MdmX inh	Calb FLC	Mdm2-MdmX conf	others
CC(=O)Oc1ccc2c(c1)CCC1C2CCC2(C)C(OC(C)=O)CCC12 (stereo unspecified)	.	.	-3	.	.	.	.
CC(C)C[C@H](NC(=O)c1nc[nH]c1C(=O)N1CCN(C(=O)OC(C)(C)C)CC1)C(=O)OC(C)(C)C	-6	51	0	0	91*	1	81*	Full FLuc ctr=53*
O=[N+]([O-])c1ccc(Cl)c(-c2ccc(/C=N/c3c(-c4ccco4)nc4ccccn34)o2)c1	-1	-1	1	-11	66*	-2	-1
COc1ccc(-c2csc3nc(C)nc(N4CCCCC4)c23)cc1OC	0	32	4	2	65*	10	32
Cn1c(NCC(O)c2ccccc2)nc2c1c(=O)n(Cc1ccc(Cl)c(Cl)c1)c(=O)n2C (stereo unspecified)	4	-10	4	30	63*	3	21
S=c1nn[nH]c2ccccc12	.	.	0	.	.	.	.
CC(=O)Nc1ccc(Nc2nnc(-c3ccc(C)c(S(=O)(=O)NCC4CCCO4)c3)c3ccccc23)cc1 (stereo unspecified)	5	-14	0	11	20	-5	.
Cc1ccc(Nc2c(-c3ccccn3)nc3ccc(C)cn23)cc1	97*	112*	3	97*	74*	?	90*	Full FLuc ctr=52*
CC/C(=C\C1CCCCC1)C(NP(=O)(c1ccccc1)c1ccccc1)c1ccccc1 (stereo unspecified)	6	126*	0	101*	55*	-1	15
N=c1c2c(ncn1Cc1ccco1)Oc1ccc3ccccc3c1C2c1ccccc1 (stereo unspecified)	.	102*	7	23	86*	-5	56*	Full FLuc ctr=49*
CCN(CC)CCN(C(=O)c1ccc(Br)s1)c1nc2cc3c(cc2s1)OCCO3	4	1	2	-4	2	18	.
COc1ccc(-c2cc(C(F)(F)F)c(C#N)c(SCC(=O)Nc3nc(C)co3)n2)cc1	6	.	-1	-5	62*	-22	23
O=C(O)c1ccc(-c2nc3scc(-c4ccccc4)c3c(=O)[nH]2)cc1	-6	-1	0	1	-14	1	.
O=C(Nc1cccc2c1[nH]c(=O)c1ccccc12)C(F)(F)F	.	.	-1	.	.	.	.
CCCCCCCCCn1ccc(=N)cc1	116*	7	37	5	91*	70	81*	Full FLuc ctr=24
CCc1ccc(NC(=O)c2cnc(N3CCN(c4ccccn4)CC3)c3ccccc23)cc1	44	19	1	8	64*	0	56*	Full FLuc ctr=60*
COc1ccc(CN2CCC(CO)(Cc3ccccc3)CC2)cc1Cn1cccn1	-3	-9	0	0	13	-18	.
COc1cc(OC)c(C2C(C#N)=C(C)NC(C)=C2C#N)c(C(=O)O)c1	-2	-13	1	5	-9	-14	.
O=C1c2cc(Cl)ccc2OC2(CCNCC2)C12CC(c1ccc(Cl)cc1)=NO2 (stereo unspecified)	6	1	6	4	-11	-24	.
CCCCOCCCNC(=O)CC(C)c1ccccc1 (stereo unspecified)	-2	-14	0	-2	-3	-11	.
O=C(c1c(F)c(F)c(F)c(F)c1F)N1CCN(c2cccc(C(F)(F)F)c2)CC1	8	46	3	3	58*	2	16
COc1ccc(NC(=O)N2CCCC(c3nc(-c4ccc(OC)cc4)no3)C2)cc1 (stereo unspecified)	-1	-1	11	-24	3	17	.
CCCCOc1ccc(N(CC(=O)NC(C)(C)C)C(=O)CCC(=O)Nc2nccs2)cc1	-2	-13	2	-4	20	-7	.
COc1cc(OC)c2c(-c3cccc(-c4sccc4C(C)=O)c3)cc(=O)oc2c1	.	.	0	.	72*	.	55*	Full FLuc ctr=55*
COc1ccc(OC)c(C2CC(c3ccccc3)=NN2C(=S)Nc2ccccc2)c1 (stereo unspecified)	9	54	3	-4	72*	3	58*	Full FLuc ctr=63*
SMILES	Beta cell apopt	CSC inhib	MPTP inh	SKKanGAS inh	Mdm2-MdmX inh	Calb FLC	Mdm2-MdmX conf	others
COc1cnc(-c2ccccn2)nc1NC(C)C	68	-2	-6	?	79*	113*	87*	Full FLuc ctr=48*
COC(=O)C1=C(C)NC(C)=C(C(=O)OCC(C)C)C1c1ccccc1[N+](=O)[O-] (stereo unspecified)	7	55	2	1	72*	.	65*	Full FLuc ctr=23
Oc1ccccc1CNc1ccc(Br)cn1	-11	7	-1	8	78*	2	68*	Full FLuc ctr=29
CCCCOCCCNC(=S)Nc1ccc(S(=O)(=O)N2CCOCC2)cc1	3	4	36	-4	-27	-5	.
COc1ccc([C@H]2CC(=O)C=C(c3ccc(F)cc3OCc3ccccc3)C2)cc1	20	-1	2	.	30	.	.
Cc1cccc(OCCNC(=O)c2ccc(Oc3ccc(C(F)(F)F)cc3[N+](=O)[O-])cc2)c1	.	20	43	8	50*	-3	26
COC(=O)CCCC(=O)N1CCC(CO)(CCc2ccccc2)CC1	-3	-21	0	6	14	4	.
CSC(SC)=C(C#N)C(=O)c1ccccc1	-3	71	6	-2	13	-5	.
COc1cc(C=c2c3ccccc3n3c2cc(-c2ccccc2)[n+]3C)cc(OC)c1OC	.	.	-4	.	.	.	.
NC(=O)[C@@H]1CC2(CC(c3cccc(NC(=O)COc4ccc(Cl)cc4)c3)=NO2)CN1C(=O)COc1ccc(Cl)cc1 (stereo partly specified)	9	30	-2	45	59*	22	20
Cc1ccc(-n2c(O)c(/C=N/NC(=O)C3COc4ccccc4O3)c3ccccc3c2=O)cc1 (stereo unspecified)	-6	.	4	101*	60*	35	-2
COc1ccc(OC)c(C2C3=C(CCCC3=O)NC3=C2C(=O)CCC3)c1	-5	-5	-2	-4	-7	2	.
CC(C)(C)n1nnnc1C(c1cccs1)N1CCN(c2ccccc2)CC1 (stereo unspecified)	.	0	-1	4	11	?	.
COc1cccc(CC2(CO)CCCN(Cc3[nH]c4ccc(C)cc4c3C)C2)c1 (stereo unspecified)	-2	53	4	-1	63*	-9	20
O=C(NC(Cc1ccccc1)C(=O)O)/C(=C/c1cccc(Br)c1)NC(=O)c1ccco1 (stereo unspecified)	-6	-2	-1	6	-16	-2	.
CC(C)(C)OC(=O)NCc1ccc(CNC(=O)c2[nH]cnc2C(=O)N[C@@H](Cc2ccccc2)C(=O)OCc2ccccc2)cc1	-4	1	-1	12	3	6	.

Source: PubChem BioAssay (several laboratories)
